The text below walks through data of article PMC7862700, “An all-to-all approach to the identification of sequence-specific readers for epigenetic DNA modifications on cytosine”.

Holding throughout (assay): DAPPL (digital affinity profiling via proximity ligation, sequencing); 10 mM Tris-HCl pH 7.5, 50 mM NaCl, 1 mM DTT, 4% glycerol, room temperature, 30 min; GST-TFs on glutathione beads, 16-mer random dsDNA library, 0.1% formaldehyde crosslink after washing; high values mean tight binding
For one assay, the target named is T1, FLI1 (Homo sapiens, UniProt Q01543 1-452).
T1 sequence: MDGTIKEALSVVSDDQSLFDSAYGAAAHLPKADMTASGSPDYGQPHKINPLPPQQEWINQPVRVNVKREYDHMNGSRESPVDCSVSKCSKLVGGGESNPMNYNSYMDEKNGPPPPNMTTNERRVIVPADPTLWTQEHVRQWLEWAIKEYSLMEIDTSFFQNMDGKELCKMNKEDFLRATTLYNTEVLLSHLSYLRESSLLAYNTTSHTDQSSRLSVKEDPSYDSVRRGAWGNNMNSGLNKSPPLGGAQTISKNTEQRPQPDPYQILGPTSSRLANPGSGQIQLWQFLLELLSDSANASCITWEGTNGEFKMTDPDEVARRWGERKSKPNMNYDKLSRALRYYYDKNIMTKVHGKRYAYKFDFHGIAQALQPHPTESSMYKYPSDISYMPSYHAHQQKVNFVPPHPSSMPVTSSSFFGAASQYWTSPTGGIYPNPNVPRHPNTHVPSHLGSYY
Particulars: protein: recombinant; tags: N-terminal GST; dsDNA, one strand shown. The method in brief: (§1)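 Binding signal is defined as a hexamer's read frequency for one factor over its frequency for the tag-only sample. To obtain reads, GST-fused human transcription factors were expressed in yeast, captured on glutathione beads, barcoded with DNA and pooled with that sample. Pools met 200 nmole of a 16-mer random double-stranded DNA library in Tris/NaCl/DTT/glycerol buffer for 30 min at room temperature before washing, 0.1% formaldehyde crosslinking, proximity ligation (BsaI/T4 ligase, 1 h, 37 °C), PCR and Illumina NextSeq500 sequencing.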

The target in a further assay is T2, ELK1 (Homo sapiens, UniProt P19419 1-428).
T2 sequence: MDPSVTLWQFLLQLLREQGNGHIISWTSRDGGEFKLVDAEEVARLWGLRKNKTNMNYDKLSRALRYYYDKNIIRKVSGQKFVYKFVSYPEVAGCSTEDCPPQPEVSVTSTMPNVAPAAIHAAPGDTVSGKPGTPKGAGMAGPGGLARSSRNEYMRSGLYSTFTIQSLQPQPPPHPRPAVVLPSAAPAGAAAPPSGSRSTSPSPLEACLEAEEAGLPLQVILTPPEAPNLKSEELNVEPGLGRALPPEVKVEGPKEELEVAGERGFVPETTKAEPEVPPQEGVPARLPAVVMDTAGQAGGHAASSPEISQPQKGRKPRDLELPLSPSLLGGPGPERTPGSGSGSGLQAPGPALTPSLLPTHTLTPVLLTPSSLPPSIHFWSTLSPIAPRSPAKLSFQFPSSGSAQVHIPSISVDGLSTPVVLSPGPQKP
Particulars: protein: recombinant; tags: N-terminal GST; dsDNA, one strand shown. In short, it runs like this: as §1

The target in another assay is T3, GABPA (Homo sapiens, UniProt Q06546 1-454).
T3 sequence: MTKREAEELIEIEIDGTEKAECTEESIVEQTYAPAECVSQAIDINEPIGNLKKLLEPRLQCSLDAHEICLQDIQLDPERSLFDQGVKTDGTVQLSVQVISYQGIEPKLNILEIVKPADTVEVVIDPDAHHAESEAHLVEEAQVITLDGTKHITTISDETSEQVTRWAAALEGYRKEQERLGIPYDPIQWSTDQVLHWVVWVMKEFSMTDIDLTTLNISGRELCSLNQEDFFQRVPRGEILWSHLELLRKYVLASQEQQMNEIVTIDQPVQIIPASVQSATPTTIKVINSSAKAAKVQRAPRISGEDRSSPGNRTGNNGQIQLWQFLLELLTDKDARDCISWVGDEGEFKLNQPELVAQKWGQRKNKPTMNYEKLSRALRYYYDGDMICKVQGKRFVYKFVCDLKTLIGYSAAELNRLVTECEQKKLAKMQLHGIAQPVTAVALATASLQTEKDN
Particulars: protein: recombinant; tags: N-terminal GST; dsDNA, one strand shown. In short, it runs like this: as §1

The target of the next assay is T4, ERG (Homo sapiens, UniProt P11308 1-479).
T4 sequence: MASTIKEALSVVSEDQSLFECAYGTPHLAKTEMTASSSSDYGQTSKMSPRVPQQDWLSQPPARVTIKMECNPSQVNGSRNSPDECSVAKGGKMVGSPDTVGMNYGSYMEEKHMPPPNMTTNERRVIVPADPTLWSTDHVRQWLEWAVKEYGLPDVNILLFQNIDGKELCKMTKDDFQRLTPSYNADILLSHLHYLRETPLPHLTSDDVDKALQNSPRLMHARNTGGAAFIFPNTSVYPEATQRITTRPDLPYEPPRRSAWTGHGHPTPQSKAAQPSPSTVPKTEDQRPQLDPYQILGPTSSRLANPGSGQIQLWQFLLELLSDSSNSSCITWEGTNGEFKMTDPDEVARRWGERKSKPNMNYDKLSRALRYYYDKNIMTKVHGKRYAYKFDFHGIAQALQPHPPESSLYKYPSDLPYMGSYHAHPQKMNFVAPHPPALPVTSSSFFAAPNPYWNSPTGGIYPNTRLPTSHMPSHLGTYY
Particulars: protein: recombinant; tags: N-terminal GST; dsDNA, one strand shown. In short, it runs like this: as §1

In another assay the target is ELF1 (Homo sapiens, UniProt P32519 1-619). The settings on record: protein: recombinant; tags: N-terminal GST; dsDNA, one strand shown. In short, it runs like this:
as §1

In a further assay the target is T5, EHF (Homo sapiens, UniProt Q9NZC4 1-300).
T5 sequence: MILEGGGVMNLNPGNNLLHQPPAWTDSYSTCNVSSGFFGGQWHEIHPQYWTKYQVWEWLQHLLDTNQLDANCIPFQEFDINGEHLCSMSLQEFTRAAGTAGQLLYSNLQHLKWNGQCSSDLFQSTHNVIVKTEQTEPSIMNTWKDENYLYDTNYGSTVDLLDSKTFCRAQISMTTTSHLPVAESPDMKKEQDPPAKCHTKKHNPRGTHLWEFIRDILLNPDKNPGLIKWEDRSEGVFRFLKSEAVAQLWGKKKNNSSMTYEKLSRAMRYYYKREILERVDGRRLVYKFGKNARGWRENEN
The settings on record: protein: recombinant; tags: N-terminal GST; dsDNA, one strand shown. In short, it runs like this: as §1

Another assay concerns the target SPI1 (Homo sapiens, UniProt P17947 1-270). The settings on record: protein: recombinant; tags: N-terminal GST; dsDNA, one strand shown. In short, it runs like this: as §1
In the next assay the target is SPIB (Homo sapiens, UniProt Q01892 1-262). The settings on record: protein: recombinant; tags: N-terminal GST; dsDNA, one strand shown. In short, it runs like this: as §1
In the next assay the target is T6, ELK3 (Homo sapiens, UniProt P41970 1-407).
T6 sequence: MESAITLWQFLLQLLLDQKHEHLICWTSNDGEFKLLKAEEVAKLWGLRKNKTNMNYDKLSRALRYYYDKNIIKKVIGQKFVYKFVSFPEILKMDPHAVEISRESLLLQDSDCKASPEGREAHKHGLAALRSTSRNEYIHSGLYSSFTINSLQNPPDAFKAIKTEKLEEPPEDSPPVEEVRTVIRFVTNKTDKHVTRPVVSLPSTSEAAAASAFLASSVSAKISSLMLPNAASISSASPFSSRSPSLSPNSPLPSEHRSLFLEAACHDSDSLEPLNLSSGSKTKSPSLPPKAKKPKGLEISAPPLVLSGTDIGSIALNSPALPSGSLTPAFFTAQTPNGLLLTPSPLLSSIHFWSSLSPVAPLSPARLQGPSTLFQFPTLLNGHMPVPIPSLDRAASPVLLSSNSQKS
Particulars: protein: recombinant; tags: N-terminal GST; dsDNA, one strand shown. In short, it runs like this: as §1

A further assay has as its target T7, FEV (Homo sapiens, UniProt Q99581 1-238).
T7 sequence: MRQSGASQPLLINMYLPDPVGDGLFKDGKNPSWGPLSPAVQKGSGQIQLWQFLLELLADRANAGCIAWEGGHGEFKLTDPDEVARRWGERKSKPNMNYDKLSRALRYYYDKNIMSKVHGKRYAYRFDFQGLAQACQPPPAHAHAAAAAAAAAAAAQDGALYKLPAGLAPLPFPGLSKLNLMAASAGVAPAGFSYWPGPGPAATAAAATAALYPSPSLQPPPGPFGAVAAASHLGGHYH
Particulars: protein: recombinant; tags: N-terminal GST; dsDNA, one strand shown. The method in brief:
as §1

A further assay has as its target ETV5 (Homo sapiens, UniProt P41161 1-510). Particulars: protein: recombinant; tags: N-terminal GST; dsDNA, one strand shown. The method in brief: as §1
The target of the next assay is HSF1 (Homo sapiens, UniProt Q00613 1-529). Particulars: protein: recombinant; tags: N-terminal GST; chain copies: 3; dsDNA, one strand shown. The method in brief:
as §1

A further assay deals with ELF4 (Homo sapiens, UniProt Q99607 1-663). Particulars: protein: recombinant; tags: N-terminal GST; dsDNA, one strand shown. In short, it runs like this:
as §1

The target in the next assay is T8, ELK4 (Homo sapiens, UniProt P28324-2 1-405).
T8 sequence: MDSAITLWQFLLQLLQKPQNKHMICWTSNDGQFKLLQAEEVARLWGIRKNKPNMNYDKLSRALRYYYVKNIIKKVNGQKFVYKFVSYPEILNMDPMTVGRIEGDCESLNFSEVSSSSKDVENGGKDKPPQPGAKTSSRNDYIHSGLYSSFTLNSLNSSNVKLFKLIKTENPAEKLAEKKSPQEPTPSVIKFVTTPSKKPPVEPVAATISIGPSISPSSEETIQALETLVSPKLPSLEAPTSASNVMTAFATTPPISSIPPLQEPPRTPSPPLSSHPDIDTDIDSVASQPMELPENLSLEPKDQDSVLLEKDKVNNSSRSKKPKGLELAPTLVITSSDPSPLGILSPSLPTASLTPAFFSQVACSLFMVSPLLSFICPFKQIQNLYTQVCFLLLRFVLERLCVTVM
The settings on record: protein: recombinant; tags: N-terminal GST; dsDNA, one strand shown. In short, it runs like this: as §1

For a further assay, the target named is T9, ETV2 (Homo sapiens, UniProt O00321 1-342).
T9 sequence: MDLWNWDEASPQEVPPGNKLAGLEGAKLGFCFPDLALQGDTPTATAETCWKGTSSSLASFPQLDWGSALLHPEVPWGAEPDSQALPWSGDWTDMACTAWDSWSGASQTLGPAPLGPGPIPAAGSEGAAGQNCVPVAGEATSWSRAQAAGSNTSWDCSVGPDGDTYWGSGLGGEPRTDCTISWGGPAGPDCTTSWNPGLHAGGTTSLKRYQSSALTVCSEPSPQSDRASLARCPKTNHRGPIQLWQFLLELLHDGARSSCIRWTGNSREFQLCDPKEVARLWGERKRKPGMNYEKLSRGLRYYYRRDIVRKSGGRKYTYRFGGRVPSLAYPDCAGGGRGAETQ
Particulars: protein: recombinant; tags: N-terminal GST; dsDNA, one strand shown. The method in brief: as §1

A further assay addresses T10, ELF3 (Homo sapiens, UniProt P78545 1-371).
T10 sequence: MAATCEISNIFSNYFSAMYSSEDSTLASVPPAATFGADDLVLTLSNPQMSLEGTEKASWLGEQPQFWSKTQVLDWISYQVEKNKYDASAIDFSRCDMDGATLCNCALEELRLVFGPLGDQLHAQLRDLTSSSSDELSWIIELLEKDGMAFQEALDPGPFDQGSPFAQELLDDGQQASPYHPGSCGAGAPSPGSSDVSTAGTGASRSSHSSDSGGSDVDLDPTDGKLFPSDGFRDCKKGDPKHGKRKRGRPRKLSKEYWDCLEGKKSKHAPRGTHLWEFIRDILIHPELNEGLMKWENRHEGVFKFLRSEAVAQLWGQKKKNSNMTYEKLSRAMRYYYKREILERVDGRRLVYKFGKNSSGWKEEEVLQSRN
Particulars: protein: recombinant; tags: N-terminal GST; dsDNA, one strand shown. In short, it runs like this: as §1

In a further assay the target is CRX (Homo sapiens, UniProt O43186 1-299). Particulars: protein: recombinant; tags: N-terminal GST; dsDNA, one strand shown. In short, it runs like this:
as §1

The target in the next assay is ETV1 (Homo sapiens, UniProt P50549 1-477). Particulars: protein: recombinant; tags: N-terminal GST; dsDNA, one strand shown. In short, it runs like this:
as §1

Sequence of HSF1 (Q00613 whole entry): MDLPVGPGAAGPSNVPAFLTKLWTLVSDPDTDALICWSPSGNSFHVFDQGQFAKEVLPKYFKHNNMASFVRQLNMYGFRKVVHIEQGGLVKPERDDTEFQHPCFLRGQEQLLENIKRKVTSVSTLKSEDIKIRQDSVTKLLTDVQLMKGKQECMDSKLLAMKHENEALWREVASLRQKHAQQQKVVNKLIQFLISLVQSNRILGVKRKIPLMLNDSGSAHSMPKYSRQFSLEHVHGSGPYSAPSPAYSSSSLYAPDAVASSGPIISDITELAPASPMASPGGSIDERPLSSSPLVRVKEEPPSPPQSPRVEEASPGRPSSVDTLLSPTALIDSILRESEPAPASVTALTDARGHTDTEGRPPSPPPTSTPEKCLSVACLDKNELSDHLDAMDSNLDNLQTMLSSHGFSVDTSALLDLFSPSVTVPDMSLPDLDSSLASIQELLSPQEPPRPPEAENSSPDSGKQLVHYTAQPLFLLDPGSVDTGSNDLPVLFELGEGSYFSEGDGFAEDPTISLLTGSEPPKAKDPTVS
Sequence of ELF1 (P32519 whole entry): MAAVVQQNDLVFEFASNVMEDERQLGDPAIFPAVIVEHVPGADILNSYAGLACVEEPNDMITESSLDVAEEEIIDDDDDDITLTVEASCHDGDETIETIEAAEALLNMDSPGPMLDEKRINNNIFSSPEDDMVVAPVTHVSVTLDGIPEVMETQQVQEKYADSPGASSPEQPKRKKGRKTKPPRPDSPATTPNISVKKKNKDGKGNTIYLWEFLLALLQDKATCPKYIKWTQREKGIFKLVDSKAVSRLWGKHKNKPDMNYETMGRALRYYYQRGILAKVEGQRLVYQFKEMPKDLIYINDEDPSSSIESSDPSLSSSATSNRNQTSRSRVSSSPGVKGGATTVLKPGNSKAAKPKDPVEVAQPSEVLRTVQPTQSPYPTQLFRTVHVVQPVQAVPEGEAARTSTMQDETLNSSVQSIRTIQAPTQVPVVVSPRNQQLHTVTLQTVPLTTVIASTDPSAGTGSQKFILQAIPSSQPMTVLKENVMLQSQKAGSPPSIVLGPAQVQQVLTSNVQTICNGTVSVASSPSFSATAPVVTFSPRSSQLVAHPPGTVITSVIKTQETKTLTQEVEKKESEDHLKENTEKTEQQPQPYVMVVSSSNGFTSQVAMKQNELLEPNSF
Sequence of CRX (O43186 whole entry): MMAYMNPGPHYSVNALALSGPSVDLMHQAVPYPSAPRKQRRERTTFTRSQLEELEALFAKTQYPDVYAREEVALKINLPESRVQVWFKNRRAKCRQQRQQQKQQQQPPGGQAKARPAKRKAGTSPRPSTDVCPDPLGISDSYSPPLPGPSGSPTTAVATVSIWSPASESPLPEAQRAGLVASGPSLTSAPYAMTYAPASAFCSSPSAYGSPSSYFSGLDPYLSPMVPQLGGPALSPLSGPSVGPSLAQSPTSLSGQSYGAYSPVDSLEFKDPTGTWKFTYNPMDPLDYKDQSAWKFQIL
Sequence of ELF4 (Q99607 whole entry): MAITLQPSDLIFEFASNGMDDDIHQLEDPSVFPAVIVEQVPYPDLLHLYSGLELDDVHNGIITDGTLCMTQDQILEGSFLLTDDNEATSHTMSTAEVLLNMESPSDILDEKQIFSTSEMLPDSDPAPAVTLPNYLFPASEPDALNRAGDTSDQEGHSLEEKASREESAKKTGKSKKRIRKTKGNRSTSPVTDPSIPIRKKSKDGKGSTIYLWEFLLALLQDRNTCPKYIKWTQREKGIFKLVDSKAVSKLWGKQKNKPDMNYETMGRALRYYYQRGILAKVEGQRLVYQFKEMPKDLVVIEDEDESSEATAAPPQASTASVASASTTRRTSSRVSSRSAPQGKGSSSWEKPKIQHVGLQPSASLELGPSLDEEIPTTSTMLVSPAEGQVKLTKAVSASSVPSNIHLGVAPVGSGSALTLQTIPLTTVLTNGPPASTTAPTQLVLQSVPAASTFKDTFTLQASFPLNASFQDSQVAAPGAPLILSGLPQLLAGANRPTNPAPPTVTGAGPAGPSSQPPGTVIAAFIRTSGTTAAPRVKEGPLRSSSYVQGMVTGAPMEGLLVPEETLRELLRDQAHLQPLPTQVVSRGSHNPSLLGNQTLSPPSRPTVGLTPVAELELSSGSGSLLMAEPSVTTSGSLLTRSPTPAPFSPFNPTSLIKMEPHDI
Sequence of ETV1 (P50549 whole entry): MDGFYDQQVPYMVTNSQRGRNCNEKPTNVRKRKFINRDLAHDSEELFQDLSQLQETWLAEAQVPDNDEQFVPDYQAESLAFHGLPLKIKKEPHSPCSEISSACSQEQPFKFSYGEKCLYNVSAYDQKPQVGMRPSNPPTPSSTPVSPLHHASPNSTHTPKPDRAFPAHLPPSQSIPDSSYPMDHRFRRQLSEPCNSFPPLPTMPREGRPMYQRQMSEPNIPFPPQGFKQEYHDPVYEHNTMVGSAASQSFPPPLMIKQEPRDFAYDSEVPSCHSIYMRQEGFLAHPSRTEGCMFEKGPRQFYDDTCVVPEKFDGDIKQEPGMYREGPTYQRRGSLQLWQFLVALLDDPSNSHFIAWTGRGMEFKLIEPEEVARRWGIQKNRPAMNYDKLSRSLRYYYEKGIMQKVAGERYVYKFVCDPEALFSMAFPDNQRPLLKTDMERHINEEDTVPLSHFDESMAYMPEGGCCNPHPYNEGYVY
Sequence of ETV5 (P41161 whole entry): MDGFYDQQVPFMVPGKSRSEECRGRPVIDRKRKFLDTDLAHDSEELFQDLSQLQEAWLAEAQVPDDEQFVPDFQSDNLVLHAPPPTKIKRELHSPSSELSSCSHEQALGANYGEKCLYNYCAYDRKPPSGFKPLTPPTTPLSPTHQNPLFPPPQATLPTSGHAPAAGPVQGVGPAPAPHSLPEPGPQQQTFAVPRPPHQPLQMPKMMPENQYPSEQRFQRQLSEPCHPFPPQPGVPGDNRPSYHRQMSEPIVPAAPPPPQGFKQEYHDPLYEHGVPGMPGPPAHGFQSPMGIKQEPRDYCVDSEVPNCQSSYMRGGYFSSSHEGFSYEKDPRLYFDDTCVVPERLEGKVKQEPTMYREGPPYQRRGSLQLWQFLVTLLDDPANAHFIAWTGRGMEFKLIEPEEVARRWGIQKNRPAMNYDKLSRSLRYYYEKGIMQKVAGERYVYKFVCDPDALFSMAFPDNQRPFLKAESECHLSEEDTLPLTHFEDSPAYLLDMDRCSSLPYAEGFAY
Sequence of SPIB (Q01892 whole entry): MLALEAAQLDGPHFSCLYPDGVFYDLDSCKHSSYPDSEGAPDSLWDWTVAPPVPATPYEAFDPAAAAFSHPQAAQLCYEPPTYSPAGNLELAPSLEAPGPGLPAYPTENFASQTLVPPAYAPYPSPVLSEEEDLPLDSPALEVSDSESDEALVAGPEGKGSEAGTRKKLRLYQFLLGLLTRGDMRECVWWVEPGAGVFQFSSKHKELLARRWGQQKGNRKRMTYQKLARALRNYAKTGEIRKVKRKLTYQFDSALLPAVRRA

As for AGCTGC, the binding signal with FLI1 was 1.16 fold enrichment (6-mer frequency, TF over GST control); with ELK1, 1.16 fold enrichment (6-mer frequency, TF over GST control); in the assay with GABPA, 1.17 fold enrichment (6-mer frequency, TF over GST control); with ERG it was 1.1 fold enrichment (6-mer frequency, TF over GST control); with ELF1 it was 1.18 fold enrichment (6-mer frequency, TF over GST control); in the assay with EHF it was 1.18 fold enrichment (6-mer frequency, TF over GST control). For the same sequence, the binding signal with SPI1 is 1.11 fold enrichment (6-mer frequency, TF over GST control); with SPIB, 1.24 fold enrichment (6-mer frequency, TF over GST control); with ELK3 it was 1.01 fold enrichment (6-mer frequency, TF over GST control); with FEV it was 1.15 fold enrichment (6-mer frequency, TF over GST control); in the assay with ETV5, 1.06 fold enrichment (6-mer frequency, TF over GST control); with HSF1 it was 1.04 fold enrichment (6-mer frequency, TF over GST control). Besides, the binding signal with ELF4 was 1.16 fold enrichment (6-mer frequency, TF over GST control); with ELK4 it was 1.11 fold enrichment (6-mer frequency, TF over GST control); with ETV2 it was 1.22 fold enrichment (6-mer frequency, TF over GST control); with ELF3 it was 1.08 fold enrichment (6-mer frequency, TF over GST control); with CRX it was 1.13 fold enrichment (6-mer frequency, TF over GST control); with ETV1, 1.18 fold enrichment (6-mer frequency, TF over GST control).
